PubChem BioAssay (NCI)
This is part of a sample that, as a whole, favours compounds with a hit. Of some 83,000 tested, about 20% had one in any assay.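 Values shown are percent growth following 48 h exposure of cells in 96-well plates to a single concentration of compound; below 10 was considered active.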 Calls of active or inactive are those of the source.

Columns and labels:
Assay in all cases: NCI-60 one-dose screen, 48 h (100 = growth as untreated, 0 = no growth, -100 = all killed)
Conditions in all cases: 10 µM unless noted
EKVX NSCLC = tested on: EKVX NSCLC
SN12C renal = tested on: SN12C renal
UO-31 renal = tested on: UO-31 renal
TK-10 renal = tested on: TK-10 renal
ACHN renal = tested on: ACHN renal
CAKI-1 renal = tested on: CAKI-1 renal
CCRF-CEM leukemia = tested on: CCRF-CEM leukemia
MOLT-4 leukemia = tested on: MOLT-4 leukemia
A498 renal = tested on: A498 renal

Measured: growth

COc1ccc(NC(=O)Cn2c(/C=C/c3cccc(Br)c3)nc3ccccc3c2=O)cc1
active: SN12C renal 5.79% | UO-31 renal -60.6% | TK-10 renal -39.4% | ACHN renal -51.1%
inactive: EKVX NSCLC 81.8% | CAKI-1 renal 55.7% | CCRF-CEM leukemia 86.8% | MOLT-4 leukemia 86.5%

C/C(=N/O)c1ccc(NC(=O)CSc2nnc(-c3ccc(-c4nc5ccc(Cl)cc5[nH]4)cc3)o2)cc1
active: MOLT-4 leukemia 2.09%
inactive: EKVX NSCLC 13.4% | UO-31 renal 104% | TK-10 renal 99.5% | ACHN renal 45.5% | CAKI-1 renal 60.2% | A498 renal 160% | CCRF-CEM leukemia 34.5%

Oc1ccc(F)c(Nc2nc(SCCN3CCOCC3)nc3c2cnn3CC(Cl)c2ccc(Br)cc2)c1 (centres undefined)
inactive: EKVX NSCLC 30% | UO-31 renal 16.9% | TK-10 renal 68.6% | ACHN renal 16.5% | CAKI-1 renal 24% | A498 renal 63.1%
active: CCRF-CEM leukemia -3.71% | MOLT-4 leukemia 6.17%

CCCCCCCCCc1ccc(C(=O)Nc2cc(C)ccc2C(=O)OC)cc1
inactive: EKVX NSCLC 109% | SN12C renal 101% | UO-31 renal 98.4% | TK-10 renal 121% | ACHN renal 109% | CAKI-1 renal 98.8% | A498 renal 128% | CCRF-CEM leukemia 87.9% | MOLT-4 leukemia 97.5%

NS(=O)(=O)c1ccc(N2N=C(c3ccc(NC(=O)Nc4ccccc4)cc3)CC2c2ccc(Br)cc2)cc1 (centres undefined)
active: EKVX NSCLC -95.8% | SN12C renal -97.7% | UO-31 renal -97.2% | TK-10 renal -61.3% | ACHN renal -100% | CAKI-1 renal -85.4% | A498 renal -79.4% | CCRF-CEM leukemia 0.369% | MOLT-4 leukemia 9.26%

CCc1ccccc1-c1nc(CN[C@@H]2C[C@@H]3C[C@H]([C@H]2C)C3(C)C)c(C)o1
active: EKVX NSCLC -81.8% | SN12C renal -79.3% | UO-31 renal -87.8% | TK-10 renal -88.9% | ACHN renal -97.9% | CAKI-1 renal -95% | A498 renal -90.9% | CCRF-CEM leukemia 3.82% | MOLT-4 leukemia -28.2%

Cc1nc(Nc2ccccn2)sc1C1=NNC(c2ccccc2F)C1 (centres undefined)
inactive: EKVX NSCLC 72.4% | SN12C renal 57.9% | UO-31 renal 48% | TK-10 renal 119% | ACHN renal 56.5% | CAKI-1 renal 61.8% | CCRF-CEM leukemia 19.1% | MOLT-4 leukemia 25.4%

CC(C)CN1C(=O)/C(=C\C(=O)c2cc3ccccc3oc2=O)c2ccccc21
inactive: EKVX NSCLC 94.7% | SN12C renal 89.9% | UO-31 renal 52.1% | TK-10 renal 98.2% | ACHN renal 30.6% | CAKI-1 renal 81.2% | A498 renal 149% | CCRF-CEM leukemia 37.2% | MOLT-4 leukemia 40%

Cn1cc(-c2cc3nc(-c4cn(C)c5ncccc45)cc(N)n3n2)c2cc(F)ccc21
inactive: EKVX NSCLC 69.8% | SN12C renal 51.2% | UO-31 renal 52.6% | TK-10 renal 74.6% | ACHN renal 17.6% | CAKI-1 renal 12.8% | A498 renal 138% | CCRF-CEM leukemia 38.6% | MOLT-4 leukemia 55.5%

O=C(N/N=C/c1ccoc1)c1[nH]c2ccc(Br)cc2c1-c1ccccc1
active: EKVX NSCLC -97.6% | SN12C renal -95.8% | UO-31 renal -82.5% | TK-10 renal -82.5% | ACHN renal -100% | CAKI-1 renal -99.6% | A498 renal -82.9% | CCRF-CEM leukemia -12.1% | MOLT-4 leukemia -5.76%

O=C(Nc1ccc(F)cc1)Nc1nc2ccc([N+](=O)[O-])cc2s1
inactive: CCRF-CEM leukemia 11.5% | MOLT-4 leukemia 14.6%
active: EKVX NSCLC 1.79% | SN12C renal -0.399% | UO-31 renal 4.33% | TK-10 renal 6.73% | ACHN renal 2.52% | CAKI-1 renal -12.5% | A498 renal -15%

Cc1nn(-c2ccccc2)c2ncn(CC(=O)N/N=C/c3ccccc3O)c(=O)c12
inactive: EKVX NSCLC 13.3% | SN12C renal 47.4% | UO-31 renal 22.6% | TK-10 renal 63.4% | ACHN renal 21.4% | CAKI-1 renal 39.1% | A498 renal 87.2% | CCRF-CEM leukemia 23.9%
active: MOLT-4 leukemia 9.42%
